# Experimental data reported in paper PMC7819943, “Rice protein-binding microarrays: a tool to detect cis-acting elements near promoter regions in rice”.
# Whole data set: some 68,000 sequences, median “fluorescence intensity (a.u.)” near 9,100, cut for the highest 2% near 16,000. The full list was thinned out, with the highest values kept by preference.
# Biological target: OsWRKY34 (Oryza sativa, UniProt Q0JBA9 1-250)
# Assay: protein-binding microarray (RPBM); PBS, 2% BSA, 51.3 ng/ul salmon testes DNA, 50 uM zinc acetate, 200 nM TF, 25 C, 1 h; high values mean tight binding
# Conditions: protein: recombinant; tags: N-terminal polyhistidine and DsRed monomer fusion (pET32a); label: CyDye5-dUTP incorporated in the synthesized complementary strand; 3' TTTTT single-stranded linker to array surface; dsDNA, one strand shown
# Method in brief: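 Per-feature fluorescence intensity (arbitrary units), read on an Axon 4000B scanner, is the binding signal. Transcription factors carrying an N-terminal polyhistidine tag and DsRed fusion were expressed in E. coli BL21-CodonPlus and purified on Ni–NTA. A custom Agilent array, made double-stranded by primer extension with Cy5-dUTP and blocked with 2% BSA, was incubated with 200 nM protein in PBS, 2% BSA, salmon testes DNA and 50 µM zinc acetate at 25 °C for 1 h and then washed.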
# Chain of OsWRKY34 (Q0JBA9 entry or part of it): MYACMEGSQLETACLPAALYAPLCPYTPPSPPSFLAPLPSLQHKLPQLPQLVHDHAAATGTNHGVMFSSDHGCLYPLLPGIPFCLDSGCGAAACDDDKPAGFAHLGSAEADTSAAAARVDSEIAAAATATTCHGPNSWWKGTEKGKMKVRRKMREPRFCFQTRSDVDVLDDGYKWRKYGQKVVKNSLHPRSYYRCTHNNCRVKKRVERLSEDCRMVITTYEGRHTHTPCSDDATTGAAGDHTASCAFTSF
row,Sequence,binding signal
1,TTCCGGCCCGCGTTCTTTTTGAAGTCCAGTTTACGTCCTTCGGAGTCACCTAGTGCAG,10800 fluorescence intensity (a.u.)
2,TCTAGGTTCTGTTCTATTCGGTTCTAGGTTATCATATTTTCGGAGTCACCTAGTGCAG,12100 fluorescence intensity (a.u.)
3,TTCGTTAAATTATTTTTCTTTTTCGTTTTTTTTTTTTGTTCGGAGTCACCTAGTGCAG,8930 fluorescence intensity (a.u.)
4,GAACTTATTTTACTGCAATTGTTTGCATCACTTATTCTAACGGAGTCACCTAGTGCAG,9570 fluorescence intensity (a.u.)
5,GCGCCCACGAACCTTGTCTTCAAGCAATCCCACACTTCCTCGGAGTCACCTAGTGCAG,9490 fluorescence intensity (a.u.)
6,AAACTACCATGGGACTTATATTGCTCCGGTTTTGATAGTTCGGAGTCACCTAGTGCAG,8480 fluorescence intensity (a.u.)
7,ACATGCAACAGTGTGTCGTGCTTGTATTTCTGTTATCTGACGGAGTCACCTAGTGCAG,8660 fluorescence intensity (a.u.)
8,TTTTCTTTCCTTTATTATTTTCTTTATCCTTTTTTTCTCCCGGAGTCACCTAGTGCAG,9250 fluorescence intensity (a.u.)
9,GAATTTTTTTTTCGTTTTTTTCAATTCGTTATTCTTTTCTCGGAGTCACCTAGTGCAG,12300 fluorescence intensity (a.u.)
10,TCATCTTGCTTTCCCCTTCTTCGCCCACGCGGCCGCGGCCCGGAGTCACCTAGTGCAG,8620 fluorescence intensity (a.u.)
11,TTCCTTTTTTTATGCAACTTTGACAAGCCTAATAGATATACGGAGTCACCTAGTGCAG,8500 fluorescence intensity (a.u.)
12,GTCTCGTGGCACCTCAATTTATTAATCACTACCCCTATACCGGAGTCACCTAGTGCAG,8710 fluorescence intensity (a.u.)
13,AAATGTTTGACGCCGTTGACTTTTTTAAACATGTTTGACCCGGAGTCACCTAGTGCAG,33600 fluorescence intensity (a.u.)
14,TCCTACCTACAGCTATAGCTGCGTGCCGGGGTTGGGGCTGCGGAGTCACCTAGTGCAG,8750 fluorescence intensity (a.u.)
15,TTCCTGGTTGCTTCTTTTGCAGTTTTTTTTTTCCCTTCCTCGGAGTCACCTAGTGCAG,10100 fluorescence intensity (a.u.)
16,ATTGGATCGGATCAGATCCCTTTTGCGCACCACTCGCCTTCGGAGTCACCTAGTGCAG,8750 fluorescence intensity (a.u.)
17,GAAGCTTCCTCGTCGTCCTTTGTTGGGTTGGGTTGGGTTGCGGAGTCACCTAGTGCAG,21000 fluorescence intensity (a.u.)
18,GGCGTGGGGAGGCGGAGGGAGGGAGGGGAGCGGCTGCGCACGGAGTCACCTAGTGCAG,17700 fluorescence intensity (a.u.)
19,GTCGTCTCATACCAATCGTGCGGCGGCGGCGGCGGGGATGCGGAGTCACCTAGTGCAG,10400 fluorescence intensity (a.u.)
20,AGTACTCCCTCCGTTTCTAAATATTTGACACCGTTGACTTCGGAGTCACCTAGTGCAG,12700 fluorescence intensity (a.u.)
21,TTCCTTTTTCTATTTTTGGAATTTATTTTAATTTTTATTTCGGAGTCACCTAGTGCAG,8910 fluorescence intensity (a.u.)

row,Sequence,binding signal
1,AAGACATTGCATCAACCGTCTTGCCAATCTATGTTTTCTACGGAGTCACCTAGTGCAG,8280 fluorescence intensity (a.u.)
2,GTGGGCTGGGCTTCTTCTTCGTCGTCTCATACCAATCGTGCGGAGTCACCTAGTGCAG,17100 fluorescence intensity (a.u.)
3,GTGGGCAGCGGCGGCGGCCGGTGGGAGGAGGGGAAGCATGCGGAGTCACCTAGTGCAG,8380 fluorescence intensity (a.u.)
4,CGGGGTTTCACTTGGTTTTAATTGTTCCTGTGCTGCGTCGCGGAGTCACCTAGTGCAG,18700 fluorescence intensity (a.u.)
5,TGTCCACACTTCCCAACTCATTAAATAGTTTGTTTTTTGACGGAGTCACCTAGTGCAG,8320 fluorescence intensity (a.u.)
6,GCTGTTATTGGTTGCTCCTCGCGGTCTCCTTTTTTGGTGACGGAGTCACCTAGTGCAG,10800 fluorescence intensity (a.u.)
7,GCGATGGGAGGTGGGCGACGCGAGGGAGAGGGGAGAGGGGCGGAGTCACCTAGTGCAG,18500 fluorescence intensity (a.u.)
8,GACGGCGCCCTGCGGCTTCGGTTGCGGGGTGGGTGGTGGCCGGAGTCACCTAGTGCAG,10300 fluorescence intensity (a.u.)
9,TCCTCTTGCAATCATTCACTCTCCTTGCTCGATTCTATAACGGAGTCACCTAGTGCAG,11300 fluorescence intensity (a.u.)
10,GTTTGGGATGTCGCGGGGATTTAGGGGCGGTGGGTGGTTTCGGAGTCACCTAGTGCAG,39300 fluorescence intensity (a.u.)
11,GAGCGGGGAGGCGGCGGATCTAGGGTTTGGTTGGGTTTTTCGGAGTCACCTAGTGCAG,15300 fluorescence intensity (a.u.)
12,TCCATGGATATTTTGTCTCTTCTGCTTGATCACTAGGCCCCGGAGTCACCTAGTGCAG,10100 fluorescence intensity (a.u.)
13,GACGTATCATAGTCTCTGTTTAGATTTCTAGTACTATGATCGGAGTCACCTAGTGCAG,9340 fluorescence intensity (a.u.)
14,GTCGTGGGCGGGAGGTGGTGGTGGTGGTGCTGCTGCATTGCGGAGTCACCTAGTGCAG,11600 fluorescence intensity (a.u.)
15,CCTTGCCTAGTCGCTGCTGCTGTTTATAAATTTCAACTCCCGGAGTCACCTAGTGCAG,8810 fluorescence intensity (a.u.)
16,GTTGACTTTTTTTTAAACATGTTTGACCATTCATCTTATTCGGAGTCACCTAGTGCAG,11100 fluorescence intensity (a.u.)
17,CTATTATCTCCAGGGTGGGGTGGGGCCCATACGGCCAGGACGGAGTCACCTAGTGCAG,10400 fluorescence intensity (a.u.)
18,ATATTTGACGACGTTGATTTTTTTTAAATATGTTTGACCGCGGAGTCACCTAGTGCAG,9090 fluorescence intensity (a.u.)
19,AAACTGCCAGCTTTCTGCATCTCTCCGCCCTCATGATGCGCGGAGTCACCTAGTGCAG,9490 fluorescence intensity (a.u.)
20,CTTGCACGCGACGGCCTGGCATTTGTGTACGGCACCGCCCCGGAGTCACCTAGTGCAG,8030 fluorescence intensity (a.u.)
21,CTCTCCGTGCATCTATATAAACTGGCCCTGATCAATCTCACGGAGTCACCTAGTGCAG,9650 fluorescence intensity (a.u.)
